# Several values for one entry are separate records, joined by “and”; a condition that tells them apart may be missing. Equal values may be shown once. Results filed as inconclusive are left out. A call without a number means that no potency is given here. Activity calls are given as the source filed them. Unless noted, calls come from the whole dose curve; as a rule, active = well fitted curve in the direction sought with a large enough effect; inconclusive = small, poorly fitted or top-dose-only effect, or another doubt; inactive = no such curve, though single readings can be large; an effect the other way counts as inactive or inconclusive.
# Assays:
# [1] = molecular target: DNA repair nuclease/redox regulator APEX1 (Homo sapiens) (UniProt P27695); assay: qHTS Validation Assay for Inhibitors of the Human Apurinic/apyrimidinic Endonuclease 1 (APE1) (AID 1705;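 note: TAMRA fluorescence gain over two minutes as APE1 cuts a quenched THF abasic duplex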)
# Chain of DNA repair nuclease/redox regulator APEX1 (Homo sapiens) (P27695 whole entry, looked up): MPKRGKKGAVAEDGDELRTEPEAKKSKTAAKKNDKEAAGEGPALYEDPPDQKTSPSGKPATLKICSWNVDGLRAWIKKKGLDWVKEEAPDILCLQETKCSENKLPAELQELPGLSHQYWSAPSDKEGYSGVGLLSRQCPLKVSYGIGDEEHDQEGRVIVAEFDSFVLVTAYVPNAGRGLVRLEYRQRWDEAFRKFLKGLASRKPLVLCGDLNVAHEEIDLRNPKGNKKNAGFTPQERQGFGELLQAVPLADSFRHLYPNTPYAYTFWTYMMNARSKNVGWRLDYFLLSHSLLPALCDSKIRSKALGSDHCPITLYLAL
# Method in brief: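 Activity read as rising fluorescence (598 nm emission, 525 nm excitation) from incision of a TAMRA/BHQ-2 duplex carrying a THF abasic site (50 nM). Compound and enzyme sat 15 min at RT before substrate start; signal change between first and third 60-s reads.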
# [2] = Counterscreen for APE1 Inhibitors: Fluorescent Dye Displacement Validation Assay (AID 1707)
# Method in brief: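 Loss of Thiazole Orange fluorescence marks promiscuous DNA binders. The dye (250 nM) is mixed with 50 nM abasic-site dsDNA in pH7.5 Tris buffer containing MgCl2, then compounds are added and emission is read once.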
# [3] = molecular target: Endonuclease 4 (Escherichia coli (strain K12)) (UniProt P0A6C1); assay: Counterscreen for APE1 Inhibitors: qHTS Validation Assay for Inhibitors of Endonuclease IV (AID 1708)
# Method in brief: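 Read-out: fluorescence rise (ex 525/em 598 nm) from incision of a TAMRA/BHQ-2 double-stranded THF abasic-site substrate (50 nM), measured kinetically; third-minus-first read difference gave reaction progress. Enzyme 2 nM.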
# [4] = qHTS for differential inhibitors of proliferation of Plasmodium falciparum line 7G8 (AID 1815);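 note: parasite growth measured after three days of incubation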; note: potency is the fitted concentration of half-maximal effect
# [5] = qHTS for differential inhibitors of proliferation of Plasmodium falciparum line GB4 (AID 1816); conditions: Potency: Plasmodium falciparum GB4 proliferation inhibition;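 note: parasite growth measured after 72 h incubation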; note: potency is the fitted concentration of half-maximal effect
# [6] = qHTS for differential inhibitors of proliferation of Plasmodium falciparum line 3D7 (AID 1876); note: potency is the fitted concentration of half-maximal effect
# [7] = qHTS for differential inhibitors of proliferation of Plasmodium falciparum line D10 (AID 1877);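 note: parasites grown with compound for 72 h before DNA staining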; note: potency is the fitted concentration of half-maximal effect
# [8] = qHTS for differential inhibitors of proliferation of Plasmodium falciparum line Dd2 (AID 1882); conditions: Potency: Plasmodium falciparum Dd2 proliferation inhibition; note: nearly all actives have a fitted effect of over 65% in size; note: potency is the fitted concentration of half-maximal effect;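 for activity change, negative = inhibition: compound exposure of 72 h on infected erythrocytes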
# Method in brief: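 RBC culture, 0.3% parasitemia / 2.5% Hct final; cpd added by pin tool in DMSO; 72 h, 37 C, 5% CO2; lysis buffer + SYBR Green I, o/n RT dark; FI 485/535; norm. to artemisinin 0.29 uM and DMSO.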
# [9] = qHTS for differential inhibitors of proliferation of Plasmodium falciparum line W2 (AID 1883); conditions: Potency: Plasmodium falciparum W2 proliferation inhibition;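 note: parasites grown with compound for 72 h before lysis and staining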; note: potency is the fitted concentration of half-maximal effect
# [10] = qHTS for differential inhibitors of proliferation of Plasmodium falciparum line HB3 (AID 1886); conditions: Potency: Plasmodium falciparum HB3 proliferation inhibition;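 note: parasites grown with compound for 72 h before SYBR Green readout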; note: potency is the fitted concentration of half-maximal effect
# [11] = molecular target: ATP-dependent DNA helicase Q1 (Homo sapiens) (UniProt P46063); assay: qHTS Validation Assay for Inhibitors of RecQ-Like Dna Helicase 1 (RECQ1) (AID 2353)
# Chain of ATP-dependent DNA helicase Q1 (Homo sapiens) (P46063 whole entry, looked up): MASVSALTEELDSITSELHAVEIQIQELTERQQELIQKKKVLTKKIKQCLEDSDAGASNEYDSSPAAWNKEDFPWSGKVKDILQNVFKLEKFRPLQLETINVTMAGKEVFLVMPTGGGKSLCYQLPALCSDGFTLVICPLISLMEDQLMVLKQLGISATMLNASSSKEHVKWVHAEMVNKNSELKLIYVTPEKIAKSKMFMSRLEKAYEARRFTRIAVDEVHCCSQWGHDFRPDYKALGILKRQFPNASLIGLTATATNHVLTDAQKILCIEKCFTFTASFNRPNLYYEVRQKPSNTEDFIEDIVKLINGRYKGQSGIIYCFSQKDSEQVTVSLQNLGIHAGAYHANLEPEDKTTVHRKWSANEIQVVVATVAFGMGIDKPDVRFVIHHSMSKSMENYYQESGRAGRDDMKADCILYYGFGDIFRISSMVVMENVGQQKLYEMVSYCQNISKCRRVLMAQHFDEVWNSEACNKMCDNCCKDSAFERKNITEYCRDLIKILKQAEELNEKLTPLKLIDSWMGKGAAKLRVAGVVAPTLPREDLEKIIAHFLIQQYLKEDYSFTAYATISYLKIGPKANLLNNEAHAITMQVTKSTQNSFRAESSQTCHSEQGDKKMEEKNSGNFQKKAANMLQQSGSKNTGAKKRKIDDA
# Method in brief: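 RECQ1T1 50 nM; forked duplex (20 bp + 30-nt ss tails) 200 nM, ATP 2 mM final; pH 8.0, 2 mM MgCl2, 2.5 ug/ml poly(dI-dC); 15 min compound preincubation; discontinuous kinetic read over 2 h at RT.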
# [12] = Cytometry Cell-Based qHTS for Inhibitors of the mTORC1 Signaling Pathway in MEF cells (AID 2668); note: potency is the fitted concentration of half-maximal effect;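 for activity change, negative = inhibition: Tsc2-/- p53-/- mouse embryonic fibroblasts stably re-expressing wild-type Tsc2; percent cells positive for phospho-rpS6 Ser235/236 relative to propidium iodide stain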
# Method in brief: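 Phospho-rpS6 (Ser235/236) immunofluorescence over PI signal, scored as % positive cells using thresholds from 7.5 nM rapamycin and DMSO wells, after 24 h compound exposure of WT-Tsc2-rescued Tsc2-/-, p53-/- MEFs. PI cell count recorded for viability.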
# [13] = qHTS Assay for Identification of Small Molecule Inducers of Hypoxia Response (AID 2120; active = well fitted curve in the direction sought with a large enough effect in the signal ratio, with a control signal flat, not every such curve was filed as active; the % refers to the signal ratio)
# Method in brief: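 Read-out: CCF4 FRET emission ratio 460nm/530nm (excitation 405nm), converted to %Activity, with AC50 fitted across a compound titration. ME-180 cells carried an HRE-driven beta-lactamase reporter; compound exposure 17 h, 37 degrees C.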
# [14] = Cytometric Cell-Based qHTS for Inhibitors of the mTORC1 Signaling Pathway in MEF (Tsc2-/-, p53-/-) Cells (AID 2660);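 note: Tsc2 and p53 null MEFs carrying empty vector with compound for 24 h; percent of cells above a phospho-rpS6 to PI ratio cutoff in each well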
# Method in brief: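 Percent of cells positive for normalized phospho-S6 staining is reported, with the cutoff set from rapamycin (7.5 nM) versus DMSO wells. Tsc2-/-, p53-/- MEFs received compound for 24 hrs.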
# [15] = High Content Imaging Cell-Based qHTS for Inhibitors of the mTORC1 Signaling Pathway in MEF Cells (AID 2667);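 note: Tsc2-/- p53-/- MEFs stably re-expressing wild-type Tsc2 exposed 24 h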
# Method in brief: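 Read-out is the share of phospho-rpS6-positive cells per well, from Hoechst-normalized Alexa-488 Ser235/236 staining imaged on IN Cell. Cells: WT Tsc2-expressing Tsc2-/-, p53-/- MEFs exposed to compound for 24 hrs.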
# [16] = Validation screen for small molecules that induce DNA re-replication in MCF 10A normal breast cells (AID 463097); note: nearly all actives have a fitted effect of over 60% in size
# Method in brief: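 Read-out is Hoechst total nuclear intensity by fluorescence scanning imager, flagging increased high-DNA-content nuclei. Compounds were incubated with MCF 10A cells for 48 hr (37 C, 5% CO2) before 40 min staining.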
# [17] = qHTS Assay for Lipid Storage Modulators (AID 1519; calls by dose curve); conditions: Drosophila S3 cells, BODIPY lipid droplet/cell ratio, laser cytometry, cells loaded with oleic acid
# Method in brief: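 Cells seeded at 5,000 per well were treated with compounds over a concentration series and loaded with oleic acid (400 uM, as added). Lipid droplet fluorescence (488 nm excitation, 500-530 nm channel) was read by laser-scanning cytometry and normalized to 20 uM Triacsin C.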
# [18] = molecular target: Ferritin light chain (Equus caballus) (UniProt P02791); assay: qHTS Validation Assay for Identification of Novel General Anesthetics (AID 2323)
# Chain of Ferritin light chain (Equus caballus) (P02791 2-175 limits assumed): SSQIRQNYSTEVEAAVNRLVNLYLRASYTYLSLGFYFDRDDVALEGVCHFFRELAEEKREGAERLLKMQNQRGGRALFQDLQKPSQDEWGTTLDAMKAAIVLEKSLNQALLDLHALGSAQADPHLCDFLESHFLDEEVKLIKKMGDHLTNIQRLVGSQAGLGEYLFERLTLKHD
# Method in brief: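 Competitive displacement of the profluorescent anesthetic 1-AMA (50% saturated, PBS) from 10 uM apoferritin, 10 min, room temperature. Activity is normalized 380/535 nm fluorescence; concentration-response fitted with a four-parameter Hill equation.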
# [19] = molecular target: RecQ-like DNA helicase BLM (Homo sapiens) (UniProt P54132); assay: qHTS Validation Assay for Inhibitors of Bloom's syndrome helicase (BLM) (AID 2364)
# Chain of RecQ-like DNA helicase BLM (Homo sapiens) (P54132 whole entry, looked up): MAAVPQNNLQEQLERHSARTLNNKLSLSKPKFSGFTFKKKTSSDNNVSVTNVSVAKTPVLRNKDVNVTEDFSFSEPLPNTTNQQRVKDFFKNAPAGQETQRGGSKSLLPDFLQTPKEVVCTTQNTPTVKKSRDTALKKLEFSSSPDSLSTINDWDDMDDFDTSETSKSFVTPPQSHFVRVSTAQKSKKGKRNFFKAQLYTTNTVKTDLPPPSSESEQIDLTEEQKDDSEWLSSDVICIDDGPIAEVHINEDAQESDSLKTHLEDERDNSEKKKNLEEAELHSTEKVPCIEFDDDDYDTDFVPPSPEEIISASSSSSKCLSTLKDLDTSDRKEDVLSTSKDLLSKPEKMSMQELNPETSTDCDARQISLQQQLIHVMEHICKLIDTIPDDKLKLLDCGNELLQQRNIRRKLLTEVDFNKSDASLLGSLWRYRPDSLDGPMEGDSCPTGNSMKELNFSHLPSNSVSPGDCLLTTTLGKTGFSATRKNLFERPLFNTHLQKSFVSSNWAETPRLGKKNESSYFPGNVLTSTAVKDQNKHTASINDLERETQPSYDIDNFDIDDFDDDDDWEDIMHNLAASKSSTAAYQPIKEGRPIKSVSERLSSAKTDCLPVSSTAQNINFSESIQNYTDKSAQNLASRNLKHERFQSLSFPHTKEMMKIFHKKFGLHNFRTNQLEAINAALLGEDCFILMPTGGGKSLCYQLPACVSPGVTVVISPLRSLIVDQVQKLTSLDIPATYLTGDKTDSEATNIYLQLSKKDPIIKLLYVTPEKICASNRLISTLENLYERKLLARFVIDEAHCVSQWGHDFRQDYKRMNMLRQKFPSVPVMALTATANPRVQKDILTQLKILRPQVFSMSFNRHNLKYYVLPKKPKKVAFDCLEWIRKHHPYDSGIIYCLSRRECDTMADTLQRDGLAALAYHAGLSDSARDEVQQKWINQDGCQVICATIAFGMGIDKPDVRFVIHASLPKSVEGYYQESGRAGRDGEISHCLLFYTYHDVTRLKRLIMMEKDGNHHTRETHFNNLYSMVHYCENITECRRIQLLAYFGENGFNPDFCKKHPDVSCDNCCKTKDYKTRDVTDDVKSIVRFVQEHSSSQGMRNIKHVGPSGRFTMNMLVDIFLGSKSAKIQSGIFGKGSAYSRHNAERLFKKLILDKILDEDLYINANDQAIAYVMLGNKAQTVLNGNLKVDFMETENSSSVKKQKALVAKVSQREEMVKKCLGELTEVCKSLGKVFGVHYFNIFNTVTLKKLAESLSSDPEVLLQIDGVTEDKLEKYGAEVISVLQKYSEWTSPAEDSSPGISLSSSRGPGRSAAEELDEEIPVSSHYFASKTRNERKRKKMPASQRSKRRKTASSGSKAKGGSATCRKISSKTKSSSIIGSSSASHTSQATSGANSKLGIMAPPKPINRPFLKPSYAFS
# Method in brief: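 50 nM BLM preincubated 15 min at room temperature with compound in pH 8.0 Tris buffer containing 2.5 ug/ml poly(dI-dC); started with 200 nM TAMRA/BHQ-2 forked duplex and 2 mM ATP (final). Unwinding read as TAMRA fluorescence increase, two reads 2 h apart.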
# [20] = measured here: cell count channel max response
# [21] = measured here: lipid channel max response
compound,measurement,setting,value
CC1=C(/C=C/C(C)=C/C=C/C(C)=C/C(=O)Nc2ccc(O)cc2)C(C)(C)CCC1,outcome,[1],inactive
same,outcome,[2],inactive
same,outcome,[3],inactive
same,Potency,[4],3.55 µM (active)
same,Potency,[5],6.31 µM (active)
same,Potency,[6],11.2 µM (active)
same,Potency,[7],12.6 µM (active)
same,Potency,[8],11.2 µM (active)
same,Potency,[9],3.98 µM (active)
same,Potency,[10],12.6 µM (active)
same,outcome,[11],inactive
same,Potency,[12],18.5 µM (active)
CCCCC1C(=O)N(c2ccccc2)N(c2ccccc2)C1=O,outcome,[1],inactive
same,outcome,[2],inactive
same,outcome,[3],inactive
same,Potency,[5],14.1 µM (active)
same,Potency,[6],11.2 µM (active)
same,Potency,[9],11.2 µM (active)
same,outcome,[13],inactive
same,outcome,[11],inactive
same,outcome,[14],inactive
same,outcome,[15],inactive
same,Potency,[12],inactive
same,Potency,[16],inactive
CC(C)OC(=O)C(C)(C)Oc1ccc(C(=O)c2ccc(Cl)cc2)cc1,"activity change, negative = inhibition",[17]; at 25.7 µM (top of the series),-4.12% (inactive)
same,max response,[17]; [20],-11.4%
same,max response,[17]; [21],-14.8%
same,outcome,[1],inactive
same,outcome,[11],inactive
same,outcome,[14],inactive
same,outcome,[15],inactive
same,Potency,[16],inactive
O=C(O)CCc1nc(-c2ccccc2)c(-c2ccccc2)o1,"activity change, negative = inhibition",[17]; at 25.7 µM (top of the series),0.686% (inactive)
same,max response,[17]; [20],0.745%
same,max response,[17]; [21],2.18%
same,outcome,[1],inactive
same,outcome,[2],inactive
same,outcome,[3],inactive
same,outcome,[18],inactive
same,outcome,[11],inactive
same,Potency,[19],inactive
same,outcome,[14],inactive
same,outcome,[15],inactive
same,Potency,[12],inactive
same,Potency,[16],inactive
CCn1cc(C(=O)O)c(=O)c2ccc(C)nc21,outcome,[14],inactive
same,outcome,[15],inactive
same,Potency,[12],inactive
O=c1[nH]cnc2c1ncn2[C@H]1CC[C@@H](CO)O1,outcome,[13],inactive
COc1ccc(Cc2nccc3cc(OC)c(OC)cc23)cc1OC,outcome,[14],inactive
same,outcome,[15],inactive
same,Potency,[12],inactive
COC(=O)[C@@H]1[C@H]2C[C@H]3c4[nH]c5ccccc5c4CCN3C[C@@H]2CC[C@@H]1O,outcome,[1],inactive
same,outcome,[2],inactive
same,outcome,[3],inactive
same,Potency,[8],inactive
same,outcome,[18],inactive
same,outcome,[11],inactive
same,Potency,[19],inactive
same,outcome,[14],inactive
same,outcome,[15],inactive
same,Potency,[16],inactive
O=C1NC(=O)C(c2ccccc2)(c2ccccc2)N1,"activity change, negative = inhibition",[17]; at 57.5 µM (top of the series),7.13% (inactive) and 0.319% (inactive)
same,max response,[17]; [20],12.1% and -15.7%
same,max response,[17]; [21],24.5% and -14.7%
same,outcome,[1],inactive
same,outcome,[2],inactive
same,Potency,[4],inactive
same,Potency,[5],inactive
same,Potency,[6],inactive
same,Potency,[7],inactive
same,Potency,[8],inactive
same,Potency,[9],inactive
same,Potency,[10],inactive
same,outcome,[18],inactive
same,outcome,[11],inactive
same,outcome,[14],inactive
same,outcome,[15],inactive
same,Potency,[12],inactive
same,Potency,[16],inactive
Clc1ccc(Cn2c(CN3CCCC3)nc3ccccc32)cc1,"activity change, negative = inhibition",[17]; at 25.7 µM (top of the series),-4.13% (inactive)
same,max response,[17]; [20],-8.03%
same,max response,[17]; [21],-12.8%
same,outcome,[1],inactive
same,outcome,[2],inactive
same,outcome,[3],inactive
same,Potency,[4],7.08 µM (active)
same,Potency,[5],10 µM (active)
same,Potency,[6],11.2 µM (active)
same,Potency,[9],5.62 µM (active)
same,Potency,[10],11.2 µM (active)
same,outcome,[11],inactive
same,outcome,[14],inactive
same,outcome,[15],inactive
same,Potency,[12],inactive
same,Potency,[16],inactive
CCN(CC)CCNC(=O)c1ccc(N)cc1,outcome,[1],inactive
same,outcome,[2],inactive
same,outcome,[3],inactive
same,Potency,[4],inactive
same,Potency,[5],inactive
same,Potency,[6],inactive
same,Potency,[7],inactive
same,Potency,[8],inactive
same,Potency,[9],inactive
same,Potency,[10],inactive
same,outcome,[18],inactive
same,outcome,[11],inactive
same,outcome,[14],inactive
same,outcome,[15],inactive
same,Potency,[12],inactive
same,Potency,[16],inactive
CCCCCN(C)CCC(O)(P(=O)(O)O)P(=O)(O)O,outcome,[14],inactive
same,outcome,[15],inactive
same,Potency,[12],inactive
Cc1cccc(C)c1OCC(C)N (stereo not drawn),"activity change, negative = inhibition",[17]; at 57.5 µM (top of the series),1.76% (inactive) and 1.1% (inactive)
same,max response,[17]; [20],8.91% and -0.493%
same,max response,[17]; [21],19.3% and 0.0191%
same,outcome,[1],inactive
same,outcome,[2],inactive
same,outcome,[3],inactive
same,Potency,[4],12.6 µM (active)
same,Potency,[5],12.6 µM (active)
same,Potency,[6],inactive
same,Potency,[7],inactive
same,Potency,[9],7.94 µM (active)
same,Potency,[10],inactive
same,outcome,[11],inactive
same,Potency,[19],inactive
same,outcome,[14],inactive
same,outcome,[15],inactive
same,Potency,[12],inactive
same,Potency,[16],inactive
